Results taken from ChEMBL document CHEMBL4513216, “Probing the Open Global Health Chemical Diversity Library for Multistage-Active Starting Points for Next-Generation Antimalarials” (ACS Infect Dis, 2020).
In all, about 69,000 compounds went through this assay and about 8,600 (12%) showed an effect of 50% or more. This is one part of a sample in which strong results are shown more often than they occur.

system: Plasmodium berghei; experiment: Screen against P. berghei liver stage (PbLuc), transformed with Luciferase, at 10uM; assay type: functional, HepG2; conditions: tested at 10 uM

SMILES | INHIBITION
CCOC(=O)N1CCN(c2nc(C)ncc2CC)CC1 | 47.1%
CC(C)c1nn(C)c(N(C)C)c1CNCc1ccccc1CO | -9.05%
CN1CC(=O)N(c2ccsc2)CC12CCN(S(C)(=O)=O)C2 (stereo unspecified) | -12.2%
CCc1ccc(O)c(C(=O)N2CCCN(CC(=O)N(CC)CC)CC2)c1 | -1.57%
Cc1cnn(-c2ccc(C(=O)N3CCN(C)CC3C)cc2)c1 (stereo unspecified) | -15.3%
CN(C)S(=O)(=O)N1CCC2(CC1)CC(Oc1ccccn1)CO2 (stereo unspecified) | -60.2%
O=C(NCCc1cccs1)[C@]12COC[C@H]1CN(c1ncccn1)C2 | 52.1%
Cc1cccc(CNCC2COC3(CCCC3)O2)c1C (stereo unspecified) | 50%
CCc1nc(CCNS(=O)(=O)c2cccc(C(=O)N(C)CC)c2)cs1 | 55.4%
Cc1ccc(Nc2nccc(C3CCN(C(=O)CN)C3)n2)nc1 (stereo unspecified) | 58.1%
CC(C)(C)C(=O)N1CCCC(c2ncncc2-c2ccncc2)C1 (stereo unspecified) | 49.6%
CCS(=O)(=O)NCC1CCN(c2cnccn2)CC1 | 40%
COc1ncc(-c2nccn2C(C)CCn2cccn2)cn1 (stereo unspecified) | 66.9%
NC(=O)c1cc(C2CCCN(C(=O)CCc3ccccn3)C2)n[nH]1 (stereo unspecified) | -19.9%
CN1CC[C@H](c2ccccc2)[C@@H]2[C@H]1CCCCN2C(=O)c1cnccn1 | 57.4%
CCc1[nH]c2c(CNc3nccc(N)n3)cc(C)cc2c1C | 37.4%
C[C@@H](O)CNC(=O)CCc1nc2cccnc2[nH]1 | -2.13%
O=C(c1ccnc(-n2ccnc2)c1)N1CCCC(n2cccn2)C1 (stereo unspecified) | 36.1%
O=C(c1cccn1Cc1cccs1)N1CCSCC1 | 9.64%
CC(C)OCCS(=O)(=O)N1CCN(Cc2cccn2C)CC1 | 4.1%
CN(Cc1nnc2n1CCC2)S(=O)(=O)c1cc(Br)ccc1Br | 30.9%
O=C(NC[C@]12COC[C@H]1CN(Cc1nccs1)C2)c1ccccc1 | 23.7%
CNc1cc(C)nc(-c2cc(NC)nc3[nH]ccc23)n1 | -8.51%
O=C(Nc1cc(Cl)ccn1)c1nc(N2CCCC2)ncc1Cl | -35%
Cn1c(=O)n(C)c2cc(NS(=O)(=O)Cc3ccccc3)ccc21 | 2.03%
Cc1cc(C2CCCN(CCCS(N)(=O)=O)C2)n[nH]1 (stereo unspecified) | 16.8%
